Rows were chosen to be rich in hits. Some 19% of all compounds tested hit in one or more screens of this group.
TDP1 cell noCPT: qHTS for Inhibitors of human tyrosyl-DNA phosphodiesterase 1 (TDP1): qHTS in cells in absence of CPT; DT40 Tdp1-/- hTDP1 cells, no CPT, ATP luminescence, 48 h; 420,000 compounds, 15% hits; Potency, µM (titrated, usually from 46.2 µM), inactives show at the highest dose activity change, negative = growth inhibition, most hits filed as inhibitors; also: potency is read from the fitted curve at half-maximal effect; nearly all actives have a fitted effect of over 55% in size
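No-CPT arm: Tdp1-/-;hTDP1 DT40 cells (400/well) plus compounds, incubated ≥48 hr at 37 °C. Readout CellTiter-Glo luminescence.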
HT1080 IDH1KD tx: kills HT-1080 cells with IDH1 knockdown; HT-1080 IDH1 knockdown viability, ATP luminescence, 48 h; Potency, µM (highest dose often 46.1 µM), without a hit: at the highest dose activity, negative = toxicity, actives largely listed as cytotoxic; 360,000 compounds, 2% hits;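 also: potency is read from the fitted curve at half-maximal effect; 0% = DMSO wells and -100% = cell-free medium wells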
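Knockdown cells (IDH1KD HT-1080) received compounds 2 h after plating at 750 cells/well and were kept 48 h at 37 °C in 5% FBS RPMI. A CellTiter-Glo luminescence read gave % activity for curve fitting.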
ELG1 DNA repair: inhibitors of ELG1-dependent DNA repair in HEK293T cells. AID 504467. HEK293T ELG1-luciferase reporter, luminescence, 16 h; DNA damage induced by 5-fluorouridine. Potency, µM (highest dose often 46.1 µM), without a hit: at the top dose activity change, negative = inhibition, hits mostly inhibitors. 330,000 compounds, 2.3% hits; also: potency is read from the fitted curve at half-maximal effect; nearly all actives have a fitted effect of over 55% in size
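HEK293T cells expressing luciferase-tagged ELG1 (2,000/well) received 5-Fluorouridine plus compound or DMSO for 16 hr at 37 °C. Luciferase was read by ONE-Glo luminescence after 30 min at room temperature.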
HT1080-NT tox: kills 2HG-producing HT-1080-NT fibrosarcoma cells; HT-1080-NT fibrosarcoma viability, CellTiter-Glo ATP luminescence, 48 h; Potency, µM (titrated, usually from 46.1 µM), inactives show at the top dose activity, negative = less viability, usual class: cytotoxic; 360,000 compounds, 1.6% hits;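 also: NT is the 2HG producing partner of a matched IDH1 knockdown line; potency is read from the fitted curve at half-maximal effect; 0% = DMSO-treated cells and -100% = media-only wells without cells; nearly all actives have a fitted effect of over 55% in size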
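Compounds were tested in concentration-response format on HT-1080-NT cells for 48 hours at 37 degrees C. Cell viability came from CellTiter-Glo luminescence; curves were classified by r2, response magnitude and activity.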
DT40 TDP1 CPT: DT40-hTDP1 cell growth loss with CPT; chicken DT40 Tdp1-/-;hTDP1 cells + 20 nM CPT, ATP luminescence, 48 h; Potency, µM (top dose mostly 46.2 µM), for inactives: at the highest dose activity change, negative = growth inhibition, most hits filed as inhibitors; AID 686979; 420,000 compounds, 12% hits; also: potency is read from the fitted curve at half-maximal effect; nearly all actives have a fitted effect of over 55% in size
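Chicken DT40 Tdp1-/- cells complemented with human TDP1, 400 cells/well, exposed to compounds plus 20 nM camptothecin for at least 48 h at 37 C; viability read as ATP content by CellTiter-Glo luminescence.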
IL1B secr inh: inhibitors of inflammasome signaling (IL-1 beta secretion) | THP-1 LPS/ATP IL-1B secretion, AlphaLISA, 16 h; stronger effect = lower value | activity change, % at 57.5 µM | 360,000 compounds, 4.7% hits; in the data active = activity change below about -50%; inconclusive = mostly about -30% to -49%
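Secreted IL-1B measured by AlphaLISA bead assay after 16 h compound exposure of THP-1 cells; compounds (final up to 57.5 uM) added 1 h before LPS (250 ng/mL) and ATP (1.25 mM) stimulation; lower signal means less secretion.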
Starred values were filed as active, the others as inactive; i = inactive; ? = inconclusive; / = not tested or not shown; [ ] = another dose, or the depositor's remark. Unless noted, calls follow the shape of the dose curve; as a rule, active = well fitted curve in the direction sought with a large enough effect; inconclusive = small, poorly fitted or top-dose-only effect, or another doubt; inactive = no such curve, though single readings can be large; an effect the other way counts as inactive or inconclusive. Unless noted, % is scaled to controls: 0 for no effect and ±100 for the full control effect.

SMILES	TDP1 cell noCPT	HT1080 IDH1KD tx	ELG1 DNA repair	HT1080-NT tox	DT40 TDP1 CPT	IL1B secr inh
O=C(NCc1ccc(Cl)cc1)c1ccc(-c2ccccc2C(F)(F)F)o1	23µM*	-4%	4%	14%	21µM*	-15
CCOC(=O)c1ccc(-n2c(CCC(=O)O)ccc2-c2cccs2)cc1	?	?	11%	-11%	-19%	-70*
COc1ccccc1OCC(=O)NCC1CCCN(C(=O)c2ccccc2C(C)=O)C1 (stereo not drawn)	3%	14%	15%	6%	8%	-7
O=C(NNC(=S)NC(=O)c1ccc(Br)cc1)c1cccc([N+](=O)[O-])c1	16µM*	?	?	?	18µM*	34
O=C(COc1ccccc1Cl)Nc1cccc(S(=O)(=O)N2CCCC2)c1	21µM*	0%	?	-1%[9.24 µM]	16µM*	-21
COc1ccc(CC(=O)Nc2cccc(-c3ccc4nncn4n3)c2)cc1OC	15µM*	?	7.3µM*	-7%	?	30
Cc1cccc(C)c1NC(=O)CN1C(=O)NC(C)(CCc2ccccc2)C1=O (stereo not drawn)	-3%	1%	-6%	2%	2%	-3
Nc1nc2c(ncn2C2CC(O)C(CO)O2)c(=O)[nH]1 (stereo not drawn)	5.8µM*	/	/	/	10µM*	/
COc1ccccc1C1C(C#N)=C(N)N(N(C)C)C2=C1C(=O)CC(C)(C)C2 (stereo not drawn)	19%	-3%	-8%	4%	-13%	-15
COc1ccc(C)cc1NC(=O)C(Cc1ccccc1)NS(=O)(=O)c1cccs1 (stereo not drawn)	?	/	/	/	18µM*	/
CCCn1c(C2CCCN2c2nc(-c3ccc(C)cc3)cs2)nc2ccccc21 (stereo not drawn)	?	?	?	?	?	27
Cc1c(CNCc2cccs2)c(C(=O)O)c(C)n1Cc1ccccc1	-25%	6%	-1%	7%	-23%	-1
NC(=O)C1=C(c2ccccc2)c2ccccc2C1=O	5.2µM*	?	/	-21%	2.9µM*	-102*
Cn1c(=O)c2c(nc(NCc3ccccc3)n2C)n(C)c1=O	-18%	3%	-27%	-5%	?	17
CCCCc1c(-c2ccccc2Br)ncn1CCc1ccccc1OC	21µM*	?	/	?	15µM*	-79*
COc1cc(OC)c(/C=C2\SC(=O)N(CC(=O)Nc3ccccc3F)C2=O)c(OC)c1	21µM*	1%	-5%	-1%	?	-7
Cn1c(=O)[nH]c(=O)c2c1nc(N1CCOCC1)n2CC(=O)c1ccccc1	-21%	3%	28%	3%	3%	36
Cc1c(CC(=O)NCc2ccccc2)c(=O)oc2c(C)c(O)ccc12	13µM*	/	/	/	13µM*	/
CCC(=O)N1CCN(c2cc(N3CCN(C)CC3)c(F)cc2[N+](=O)[O-])CC1	-20%	4%	13%	0%	-1%	-3
CCN(CC)C(=O)C1=C(C)N(CCCOC)C(=O)C(CC(=O)NC2CCCCC2)C1 (stereo not drawn)	-3%	3%	/	1%	6%	-1
CCOc1cc(CNCCCN2CCOCC2)cc(Br)c1OCC(=O)Nc1cccc(C(F)(F)F)c1	4.1µM*	?	0%	?	5.2µM*	-22
CCOC(=O)N1CCC(NC(=O)c2ccc3snnc3c2)CC1	-2%	-5%	21%	-4%	-20%	14
Cc1ccc(C(=O)N2CCN(CCNC(=O)C(=O)NCc3ccc(Cl)cc3)CC2)cc1	?	17%	?	29%	16µM*	0
COc1ccc([N+](=O)[O-])cc1NC(=O)C1CCCN1S(=O)(=O)c1cccs1 (stereo not drawn)	?	-11%	-8%	-17%	-1%	-18
Cc1ccc(NC(=O)c2ncn(CCCNCCCc3ccccc3)n2)cc1C	21µM*	?	/	-18%	?	-28
SMILES	TDP1 cell noCPT	HT1080 IDH1KD tx	ELG1 DNA repair	HT1080-NT tox	DT40 TDP1 CPT	IL1B secr inh
CCC(C)c1ccccc1N1CC(C(=O)Nc2cccc(S(=O)(=O)N3CCOCC3)c2)CC1=O (stereo not drawn)	18µM*	1%	-7%	-2%	18µM*	i
CCOc1ccc(N2CC(C(=O)NCc3ccc4c(c3)OCO4)CC2=O)cc1 (stereo not drawn)	0%	5%	-14%	9%	-2%	9
Brc1cccc(CNc2nc3ccccc3n2CCN2CCOCC2)c1	12µM*	-21%	9%	-18%	?	-12
NS(=O)(=O)c1cccc(NC(=O)COC(=O)Cn2cnc3ccccc32)c1	18%	?	13%	12%	1%	15
COc1ccc(-c2sc3cc(OC)c(OC)cc3c2C#CCO)cc1	?	?	?	-28%	18µM*	-23
COc1ccccc1N1CCN(C(=O)c2cnn(C(C)(C)C)c2C2CCN(C(=O)OC(C)(C)C)CC2)CC1	-85%	/	/	/	16µM*	/
CN(C)C(=O)COc1ccccc1C(=O)OCC(=O)N(CCC#N)c1ccccc1	-20%	/	/	/	24%	/
O=C(CSc1nc2[nH]ncc2c(=O)n1-c1ccccc1)NCCc1ccccc1	?	5%	9%	2%	-2%	-3
CCCN(CC(=O)Nc1ccccc1C)C(=O)c1ccc2c(c1)S(=O)(=O)N=C1CCCCCN12	-2%	4%	17%	3%	-14%	-1
COc1ccc2[nH]c(=O)c(CN(CC3CCCO3)S(=O)(=O)c3ccccc3F)cc2c1 (stereo not drawn)	?	-5%	?	-6%	?	13
CC(NC(=O)c1cccs1)c1ccc(Cl)cc1 (stereo not drawn)	1%	-12%	/	-14%	0%	-4
Cc1ccc(-c2cc(C(=O)NCc3ccco3)no2)cc1	-18%	-3%	?	21%	-2%	-7
CCOc1cc(CNC(=O)c2ccc3nc(CCc4ccccc4)oc3c2)ccc1OC	?	/	/	/	-30%	/
O=C(Nc1ccccc1)Nc1nnc(Cc2ccccc2F)s1	-9%	-28%	22%	-2%	6%	6
COc1ccccc1OCC(O)Cn1c(=N)n(Cc2ccccc2)c2ccccc21 (stereo not drawn)	8.2µM*	-13%	?	?	21µM*	-73*
Clc1ccc(-c2nnn3c2nc(NC2CCCCC2)c2ccccc23)cc1	-23%	/	/	/	5%	/

High-throughput results deposited in PubChem by National Center for Advancing Translational Sciences (NCATS).
